According to PubChem BioAssay (NCI):
The panel holds about 83,000 compounds, 20% with a hit somewhere; the sample as a whole holds those more often.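 Cells were grown in 96-well plates and exposed to the test compound at a single concentration for 48 hours; results are reported as percent growth, with values below 10 considered active.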 A number with no mark means an inactive call. Calls of active or inactive are those of the source.

Columns and labels:
Assay in all cases: NCI-60 one-dose screen, 48 h (100 = growth as untreated, 0 = no growth, -100 = all killed)
Conditions in all cases: 10 µM unless noted
[1] = tested on: NCI-H23 lung
[2] = tested on: NCI-H226 lung
[3] = tested on: NCI-H322M lung
[4] = tested on: HOP-62 NSCLC
[5] = tested on: NCI-H460 lung
[6] = tested on: HOP-92 NSCLC
[7] = tested on: NCI-H522 lung
[8] = tested on: A549/ATCC NSCLC
[9] = tested on: 786-0 renal
[10] = tested on: DU-145 prostate
[11] = tested on: K-562 leukemia
[12] = tested on: MALME-3M melanoma
[13] = tested on: MDA-MB-231 breast
[14] = tested on: RXF 393 renal
[15] = tested on: SF-268 CNS
[16] = tested on: SF-295 CNS
[17] = tested on: SF-539 CNS
[18] = tested on: UACC-257 melanoma
[19] = tested on: M14 melanoma

SMILES: CN(C)c1ccc(/C=C/c2c(F)cccc2F)cc1
- growth [1]: 83.9%
- growth [2]: 94.1%
- growth [3]: 92.7%
- growth [4]: 74.4%
- growth [5]: 107%
- growth [6]: 81%
- growth [7]: 76.4%
- growth [8]: 82.6%
- growth [9]: 105%
- growth [10]: 105%
- growth [11]: 115%
- growth [12]: 90.1%
- growth [13]: 110%
- growth [14]: 108%
- growth [15]: 93.7%
- growth [16]: 96.6%
- growth [17]: 98.3%
- growth [18]: 89%
- growth [19]: 93.2%

SMILES: CCCCCOC(=O)c1ccc(NC(=O)CNCC(C)C)cc1
- growth [1]: 99.4%
- growth [2]: 84.7%
- growth [3]: 91.9%
- growth [4]: 85.1%
- growth [5]: 103%
- growth [6]: 53.8%
- growth [7]: 70.1%
- growth [8]: 88.4%
- growth [9]: 99.9%
- growth [10]: 102%
- growth [11]: 88.8%
- growth [12]: 107%
- growth [13]: 57.7%
- growth [14]: 89.7%
- growth [15]: 95.9%
- growth [16]: 100%
- growth [17]: 102%
- growth [18]: 99.3%
- growth [19]: 97.4%

SMILES: COc1cc2c(cc1OC)-c1ccc3cc4c(cc3c1N(CCN(C)C)C2)OCO4
- growth [1]: -8.26% (active)
- growth [2]: -84.7% (active)
- growth [3]: -3.14% (active)
- growth [4]: -21.6% (active)
- growth [5]: -34.2% (active)
- growth [6]: -5.08% (active)
- growth [7]: -44.9% (active)
- growth [8]: -57.3% (active)
- growth [9]: -87.7% (active)
- growth [10]: 6.23% (active)
- growth [11]: 2.7% (active)
- growth [12]: 24.3%
- growth [13]: -2.8% (active)
- growth [14]: -32.7% (active)
- growth [15]: 23.6%
- growth [16]: -6.18% (active)
- growth [17]: -7.83% (active)
- growth [18]: 10.4%
- growth [19]: -7.62% (active)

SMILES: O=C(/C=C/C12c3ccccc3C(c3ccccc31)C1C(=O)NC(=O)C12)c1ccccc1 (stereo not given)
- growth [1]: 6.51% (active)
- growth [2]: 11%
- growth [3]: 17.6%
- growth [4]: 34.8%
- growth [5]: 1.66% (active)
- growth [6]: 3.17% (active)
- growth [7]: 39.1%
- growth [8]: 26.3%
- growth [9]: 27.1%
- growth [10]: 19.4%
- growth [11]: 13.5%
- growth [12]: 47.5%
- growth [13]: 14%
- growth [14]: -13.1% (active)
- growth [15]: 29.6%
- growth [16]: 28.2%
- growth [17]: 18.5%
- growth [18]: 46.6%
- growth [19]: 19.6%

SMILES: COc1cc2c(=O)n(CCCn3ccnc3)c3c4cc5c(cc4ccc3c2cc1OC)OCO5
- growth [1]: 5.18% (active)
- growth [2]: -42.5% (active)
- growth [3]: 17.5%
- growth [4]: 10.5%
- growth [5]: -9.42% (active)
- growth [6]: -5.78% (active)
- growth [7]: 5.91% (active)
- growth [8]: 22%
- growth [9]: -57.3% (active)
- growth [10]: 15.2%
- growth [11]: 24%
- growth [12]: 39.9%
- growth [13]: 7.7% (active)
- growth [14]: -27% (active)
- growth [15]: 29%
- growth [16]: -18.4% (active)
- growth [17]: -20.2% (active)
- growth [18]: 3.98% (active)
- growth [19]: -4.48% (active)

SMILES: Cc1cc(-c2ccc(N(C)C)cc2)c2sc(=O)[nH]c2n1
- growth [1]: 82.6%
- growth [2]: 64.6%
- growth [3]: 78.1%
- growth [4]: 70.2%
- growth [5]: 65.2%
- growth [6]: 85.5%
- growth [7]: 56.5%
- growth [8]: 66%
- growth [9]: 77.2%
- growth [10]: 98.8%
- growth [11]: 24.5%
- growth [12]: 71.1%
- growth [13]: 71.4%
- growth [14]: 51.2%
- growth [15]: 69.5%
- growth [16]: 48.6%
- growth [17]: 52.9%
- growth [18]: 81.4%
- growth [19]: 44.5%

SMILES: CC(C)n1nc(C#Cc2cccc(O)c2)c2c(N)ncnc21
- growth [1]: -28.4% (active)
- growth [2]: -41.8% (active)
- growth [3]: -30.3% (active)
- growth [4]: -52.5% (active)
- growth [5]: -5.33% (active)
- growth [6]: -70.5% (active)
- growth [7]: -44.5% (active)
- growth [8]: -60% (active)
- growth [9]: -72% (active)
- growth [10]: -6.9% (active)
- growth [11]: -23% (active)
- growth [12]: -74.9% (active)
- growth [13]: -67.7% (active)
- growth [14]: -87.2% (active)
- growth [15]: -49.4% (active)
- growth [16]: -71.9% (active)
- growth [17]: -75.4% (active)
- growth [18]: -41.4% (active)
- growth [19]: -63.8% (active)

SMILES: COc1ccccc1C(=O)NC(=S)Nc1ccc(-c2nc3ccccc3[nH]2)cc1
- growth [1]: 58.4%
- growth [2]: 46.3%
- growth [3]: 80.7%
- growth [4]: 46.2%
- growth [5]: 4.59% (active)
- growth [6]: 101%
- growth [7]: 91.4%
- growth [8]: 58.7%
- growth [9]: 41.5%
- growth [10]: 42.9%
- growth [11]: 48%
- growth [12]: 27.5%
- growth [13]: -10.1% (active)
- growth [14]: 49.1%
- growth [15]: 49.2%
- growth [16]: 61.3%
- growth [17]: 48.1%
- growth [18]: 94.3%
- growth [19]: 54.3%

SMILES: O=C(NCCOCCOCCNc1cccc2c1C(=O)N(C1CCCNC1=O)C2=O)c1cc2c(o1)C(=O)c1ccccc1C2=O (stereo not given)
- growth [1]: -42.8% (active)
- growth [2]: -79.8% (active)
- growth [3]: -62.1% (active)
- growth [4]: -65.2% (active)
- growth [5]: -70.7% (active)
- growth [6]: 22.2%
- growth [7]: -52.7% (active)
- growth [8]: -45.5% (active)
- growth [9]: 3.9% (active)
- growth [10]: -90.8% (active)
- growth [11]: 9.04% (active)
- growth [12]: -94.9% (active)
- growth [13]: -2.54% (active)
- growth [14]: -35.4% (active)
- growth [15]: -9.46% (active)
- growth [16]: -91.9% (active)
- growth [17]: -86.2% (active)
- growth [18]: -84.1% (active)
- growth [19]: -52.7% (active)

SMILES: CCOC(=O)c1ccc(NC(=O)CCCN(CC)CC)cc1
- growth [1]: 95.4%
- growth [2]: 103%
- growth [3]: 92.4%
- growth [4]: 101%
- growth [5]: 107%
- growth [6]: 78%
- growth [7]: 63.6%
- growth [8]: 90.5%
- growth [9]: 87.2%
- growth [10]: 105%
- growth [11]: 97.7%
- growth [12]: 98.5%
- growth [13]: 114%
- growth [14]: 130%
- growth [15]: 104%
- growth [16]: 103%
- growth [17]: 103%
- growth [18]: 108%
- growth [19]: 91.3%
